Molecules are shown by their SMILES. Where “and” joins values, the source holds several entries; their conditions need not be identical. Equal entries are not always repeated. Results filed as inconclusive are left out. Calls of active or inactive are those of the source. Unless noted, no rule for the calls is given here.

The target in assay [1] is Glucocorticoid receptor (Homo sapiens) (UniProt P04150). Nature of the assay: qHTS assay for small molecule antagonists of glucocorticoid receptor signaling (AID 588533; active = well fitted inhibition curve with a large enough effect in the signal ratio, with a control signal flat, not every such curve was filed as active; the % refers to the signal ratio;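 also: cells stimulated with 2 nM dexamethasone as agonist; % is scaled to controls: 0 for no effect and ±100 for the full control effect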). The essentials:
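Antagonist-mode qHTS: compound titrations added to GRE-bla HeLa cells, then dexamethasone 2 nM final; 18 h, 37 C. CCF4 FRET fluorescence normalized to dexamethasone and DMSO; IC50 from Hill fit.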
(In general: qHTS replaces the single test concentration by a dilution series.)

In assay [2] the target is Peroxisome proliferator-activated receptor delta (Homo sapiens) (UniProt Q03181). Nature of the assay: qHTS assay for small molecule antagonists of peroxisome proliferator-activated receptor delta signaling (AID 588535; active = well fitted inhibition curve with a large enough effect in the signal ratio, with a control signal flat, not every such curve was filed as active; the % refers to the signal ratio). In a few lines: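 Antagonist-mode qHTS using GeneBLAzer PPAR-delta-UAS-bla HEK293T cells; compound exposure 18 hrs at 37 C over a titration. Ratiometric CCF4 fluorescence at 460/530 nm; concentration-response points fitted to the Hill equation.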

The target of assay [3] is Peroxisome proliferator-activated receptor gamma (Homo sapiens) (UniProt P37231). Nature of the assay: qHTS assay for small molecule agonists of peroxisome proliferator-activated receptor gamma signaling (AID 588536; active = well fitted curve in the direction sought with a large enough effect in the signal ratio, with a control signal flat, not every such curve was filed as active; the % refers to the signal ratio;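 also: 0% = DMSO basal wells and 100% = rosiglitazone at 2 µM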). In a few lines: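 This is an agonist-mode beta-lactamase reporter assay in HEK293 PPAR-gamma-UAS-bla cells with 1% charcoal/dextran FBS. Compound titrations ran 16 h at 37 C before CCF4 detection. EC50 and efficacy are Hill fits scaled to 2 uM rosiglitazone (100%) and DMSO basal.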

Assay [4] shares this target. As to the kind of experiment: qHTS assay for small molecule antagonists of peroxisome proliferator-activated receptor gamma signaling (AID 588537; active = well fitted inhibition curve with a large enough effect in the signal ratio, with a control signal flat, not every such curve was filed as active; the % refers to the signal ratio; also: potency is read from the fitted curve at half-maximal effect). The essentials: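 Cell-based beta-lactamase assay; GW9662 served as the antagonist control. Stimulation used rosiglitazone, final 50 nM, 16 h, 37 C.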
A short description of assay [5]: qHTS assay for small molecule agonists of retinoid X receptor alpha signaling (AID 588544). To be noted: HEK293T RXRa-UAS-bla, beta-lactamase reporter, 18 h; 530 nm emission.
Assay [6] can be described thus: qHTS assay for small molecule agonists of the antioxidant response element (ARE) signaling pathway (AID 651741; active = well fitted activation curve with a large enough effect in the signal ratio; the % refers to the signal ratio; also: potency is read from the fitted curve at half-maximal effect; as to activation: % of control where 0% means no effect). The essentials: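 Agonist activity is measured as ARE-driven beta-lactamase expression in a stable HepG2 reporter line, using 16 h compound treatment at 37 C and a FRET substrate fluorescence readout after 2 h.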
For assay [7], the target named is Nuclear receptor subfamily 1 group I member 2 (Rattus norvegicus) (UniProt Q9R1A7). As to the kind of experiment: qHTS assay for small molecule activators of the rat pregnane X receptor (rPXR) signaling pathway (AID 651751). Also: 0% is about no effect. To be noted: rPXR reporter cells, luciferase (One-Glo), 24 h.
Assay [8] is described as follows: qHTS assay for small molecule activators of the human pregnane X receptor (PXR) signaling pathway (AID 720659). Also: 0% is about no effect.
Assay [9] has as its target Androgen receptor (Homo sapiens) (UniProt P10275). As to the kind of experiment: qHTS assay for small molecule agonists of androgen receptor signaling (AID 588515; active = well fitted curve in the direction sought with a large enough effect in the signal ratio, with a control signal flat; the % refers to the signal ratio; also: % is scaled to controls: 0 for no effect and ±100 for the full control effect). To be noted: AR-UAS-bla HEK293, beta-lactamase ratio, agonist 16 h; stronger effect = higher value. In a few lines:
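Stimulation of an AR-responsive β-lactamase reporter in GripTite HEK293 cells was measured after 16 h compound exposure at 37 °C, via CCF4 fluorescence after 2 h RT. EC50 from Hill fits, normalized to R1881 at 30 nM.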

The nature of assay [10]: qHTS assay for small molecule disruptors of the mitochondrial membrane potential - 1 hr assay (AID 651754; calls by dose curve; also: potency is read from the fitted curve at half-maximal effect; nearly all actives have a fitted effect of over 35% in size). In a few lines:
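Read-out: dye fluorescence at 490 nm ex/535 nm em (monomers) and 540 nm ex/590 nm em (aggregates) in HepG2 cells. Compound exposure 1 hr at 37C, followed by 30 min dye loading.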

Assay [11] concerns the target Androgen receptor (Homo sapiens) (UniProt P10275). As to the kind of experiment: qHTS assay for small molecule antagonists of androgen receptor signaling (AID 588516; active = well fitted curve in the direction sought with a large enough effect in the signal ratio, with a control signal flat, not every such curve was filed as active; the % refers to the signal ratio; also: % is scaled to controls: 0 for no effect and ±100 for the full control effect). In a few lines:
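Cells were plated and incubated 5 h, compounds added in titration, then R1881 (10 nM final) as agonist. After 16 h at 37 C, CCF4 substrate was loaded for 2 h at room temperature and fluorescence measured.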

Assay [12] deals with Tumor necrosis factor (Homo sapiens) (UniProt P01375). Nature of the assay: qHTS assay to identify small molecules that stimulate Tumor Necrosis Factor-alpha (TNF-alpha) secretion (AID 651757; active = well fitted curve in the direction sought with a large enough effect in the signal ratio; the % refers to the signal ratio; also: potency is read from the fitted curve at half-maximal effect). In a few lines: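 THP-1 cells, 3000/well; compound 17 hrs, 37 C; add cryptate/XL665 anti-TNF-alpha antibody pair; 3 hr RT; TR-FRET (HTRF) read of secreted TNF-alpha. Quantitative HTS format.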
Sequence of Tumor necrosis factor (Homo sapiens) (P01375 whole entry, looked up): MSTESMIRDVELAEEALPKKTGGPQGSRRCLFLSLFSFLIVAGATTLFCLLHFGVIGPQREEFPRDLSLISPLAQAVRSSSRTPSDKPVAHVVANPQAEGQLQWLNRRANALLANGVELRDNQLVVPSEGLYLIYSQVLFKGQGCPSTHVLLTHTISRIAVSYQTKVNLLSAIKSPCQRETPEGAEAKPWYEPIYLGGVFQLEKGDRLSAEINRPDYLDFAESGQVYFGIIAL

Sequence of Nuclear receptor subfamily 1 group I member 2 (Rattus norvegicus) (Q9R1A7 whole entry, looked up): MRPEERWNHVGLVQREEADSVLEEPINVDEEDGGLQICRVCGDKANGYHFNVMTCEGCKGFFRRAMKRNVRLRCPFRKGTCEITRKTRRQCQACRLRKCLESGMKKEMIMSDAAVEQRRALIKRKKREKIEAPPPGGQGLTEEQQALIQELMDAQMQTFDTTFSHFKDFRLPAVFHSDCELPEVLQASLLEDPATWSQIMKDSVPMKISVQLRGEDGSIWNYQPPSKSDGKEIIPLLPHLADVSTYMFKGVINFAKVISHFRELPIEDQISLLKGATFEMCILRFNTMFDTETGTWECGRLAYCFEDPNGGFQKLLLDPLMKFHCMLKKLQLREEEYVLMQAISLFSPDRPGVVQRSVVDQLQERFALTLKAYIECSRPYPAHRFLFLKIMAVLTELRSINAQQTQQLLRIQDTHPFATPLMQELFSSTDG
Sequence of Peroxisome proliferator-activated receptor delta (Homo sapiens) (Q03181 whole entry, looked up): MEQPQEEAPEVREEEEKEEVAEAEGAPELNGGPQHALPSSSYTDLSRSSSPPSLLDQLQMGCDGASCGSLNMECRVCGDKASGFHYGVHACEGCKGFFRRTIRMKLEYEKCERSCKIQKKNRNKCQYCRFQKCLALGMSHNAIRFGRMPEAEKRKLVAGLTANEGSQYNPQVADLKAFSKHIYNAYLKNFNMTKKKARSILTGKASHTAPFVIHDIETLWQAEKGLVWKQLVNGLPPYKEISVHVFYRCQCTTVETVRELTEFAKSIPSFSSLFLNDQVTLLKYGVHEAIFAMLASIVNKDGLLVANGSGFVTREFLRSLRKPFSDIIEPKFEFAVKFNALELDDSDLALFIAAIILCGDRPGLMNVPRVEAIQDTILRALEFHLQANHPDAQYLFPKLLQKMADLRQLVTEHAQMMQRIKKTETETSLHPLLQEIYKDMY
Sequence of Androgen receptor (Homo sapiens) (P10275 whole entry, looked up): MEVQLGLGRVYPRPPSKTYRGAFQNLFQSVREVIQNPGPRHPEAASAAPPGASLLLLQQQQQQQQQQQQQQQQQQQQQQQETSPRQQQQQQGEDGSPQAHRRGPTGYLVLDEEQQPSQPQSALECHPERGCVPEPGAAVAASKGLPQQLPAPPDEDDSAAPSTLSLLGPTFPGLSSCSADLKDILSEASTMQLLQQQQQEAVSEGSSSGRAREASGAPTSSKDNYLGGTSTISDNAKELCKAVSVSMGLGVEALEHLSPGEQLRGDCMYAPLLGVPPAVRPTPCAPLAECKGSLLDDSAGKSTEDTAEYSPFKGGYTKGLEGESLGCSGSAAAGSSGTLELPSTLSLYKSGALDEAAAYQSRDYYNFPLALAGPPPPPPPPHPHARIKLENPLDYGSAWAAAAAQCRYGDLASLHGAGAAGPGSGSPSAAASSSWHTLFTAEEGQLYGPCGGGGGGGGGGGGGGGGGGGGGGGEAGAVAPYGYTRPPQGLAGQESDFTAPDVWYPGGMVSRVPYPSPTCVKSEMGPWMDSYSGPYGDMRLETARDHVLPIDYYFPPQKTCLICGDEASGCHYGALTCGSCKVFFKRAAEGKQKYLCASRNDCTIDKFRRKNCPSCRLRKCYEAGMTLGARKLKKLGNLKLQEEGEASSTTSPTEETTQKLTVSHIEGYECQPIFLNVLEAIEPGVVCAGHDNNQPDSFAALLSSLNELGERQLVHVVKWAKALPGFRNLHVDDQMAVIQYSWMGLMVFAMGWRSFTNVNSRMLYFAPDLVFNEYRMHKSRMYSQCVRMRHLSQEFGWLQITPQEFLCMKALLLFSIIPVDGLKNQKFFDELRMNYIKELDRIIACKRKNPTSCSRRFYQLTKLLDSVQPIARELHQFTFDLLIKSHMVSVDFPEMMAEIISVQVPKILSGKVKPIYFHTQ
Sequence of Peroxisome proliferator-activated receptor gamma (Homo sapiens) (P37231 whole entry, looked up): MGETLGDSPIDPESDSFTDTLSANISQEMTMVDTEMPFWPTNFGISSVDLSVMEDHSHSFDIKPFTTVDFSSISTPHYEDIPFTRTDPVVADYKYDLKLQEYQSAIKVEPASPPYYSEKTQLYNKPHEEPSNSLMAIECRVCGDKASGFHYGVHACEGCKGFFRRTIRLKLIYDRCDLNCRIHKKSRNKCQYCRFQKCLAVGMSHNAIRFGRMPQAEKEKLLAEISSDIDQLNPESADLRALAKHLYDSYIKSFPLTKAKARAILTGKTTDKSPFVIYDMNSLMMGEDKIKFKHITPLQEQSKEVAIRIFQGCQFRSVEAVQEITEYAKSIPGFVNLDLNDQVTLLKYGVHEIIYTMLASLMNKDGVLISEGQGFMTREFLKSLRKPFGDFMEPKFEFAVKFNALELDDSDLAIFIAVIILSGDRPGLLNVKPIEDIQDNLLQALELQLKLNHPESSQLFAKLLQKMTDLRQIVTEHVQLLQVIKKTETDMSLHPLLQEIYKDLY
Sequence of Glucocorticoid receptor (Homo sapiens) (P04150 whole entry, looked up): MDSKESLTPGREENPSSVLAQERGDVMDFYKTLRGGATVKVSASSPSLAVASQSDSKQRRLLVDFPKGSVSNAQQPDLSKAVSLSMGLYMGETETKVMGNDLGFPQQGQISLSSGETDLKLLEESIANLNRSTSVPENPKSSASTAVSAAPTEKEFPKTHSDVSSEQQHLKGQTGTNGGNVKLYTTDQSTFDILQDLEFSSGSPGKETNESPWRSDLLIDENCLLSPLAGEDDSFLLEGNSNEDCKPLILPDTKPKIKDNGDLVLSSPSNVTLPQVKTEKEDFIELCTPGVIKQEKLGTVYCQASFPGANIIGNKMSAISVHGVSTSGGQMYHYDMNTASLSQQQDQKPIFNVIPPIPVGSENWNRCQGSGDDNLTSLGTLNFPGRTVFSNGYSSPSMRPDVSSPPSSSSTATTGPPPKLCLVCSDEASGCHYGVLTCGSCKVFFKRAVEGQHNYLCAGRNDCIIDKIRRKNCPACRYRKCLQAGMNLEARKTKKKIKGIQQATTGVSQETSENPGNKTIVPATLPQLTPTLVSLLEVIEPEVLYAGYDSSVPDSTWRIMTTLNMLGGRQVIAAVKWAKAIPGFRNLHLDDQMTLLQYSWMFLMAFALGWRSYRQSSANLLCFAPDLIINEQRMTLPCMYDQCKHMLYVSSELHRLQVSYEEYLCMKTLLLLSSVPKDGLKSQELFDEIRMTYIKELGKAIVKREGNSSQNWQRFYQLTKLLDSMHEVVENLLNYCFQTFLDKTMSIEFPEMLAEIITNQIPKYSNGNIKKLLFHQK

Take `CCCCCCCCCCCC#N`: the Potency entry in assay [1], in [2], in assay [3], in assay [4] and in [6] was “inactive” each time. The figures for the max response in assay [5] and in assay [7] were 7.65% and 0.164% (inactive), respectively. In addition, in assay [8], the call was inactive.

With `FC(F)C(F)(F)OCC(Cn1cncn1)c1ccc(Cl)cc1Cl` (stereo not given), the Potency result in assay [1] and in [3] was “inactive” throughout. Besides, the max response in assay [5] was determined as 14%.

As for `Cc1nc(N(C)C)nc(OC(=O)N(C)C)c1C`, the Potency entry in assay [1], in [2], in assay [3], in [4] and in [6] was “inactive” throughout. Further, the max response in assay [5] was 0.351%; in [7] it was -4.44% (inactive). Besides, in assay [8], the molecule was classed as inactive.

Take `c1ccc2c(c1)[nH]c1ccccc12`: in assay [9], the activation is 0.372% (inactive). Besides, the Potency in assay [10] is 59.6 µM (active).

Consider `COc1nn(C(=O)NS(=O)(=O)c2ccccc2OC(F)(F)F)c(=O)n1C`, for which the Potency result in assay [1], in assay [3], in [4] and in assay [6] was “inactive” in each case. Besides, the values for the max response in assay [5] and in assay [7] were -2.96% and 1.31% (inactive), respectively. Further, the result in assay [8] was inactive.

Consider `CCCCOC(=O)c1ccccc1C(=O)O`, for which, in assay [9], the activation was 5.7% (inactive). For the same molecule, the Potency entry in assay [2], in assay [3] and in [4] was “inactive” each time. In addition, the max response was -15.3% in assay [5] and -8.39% (inactive) in [7]. The molecule was classed as inactive in [8].

For `CC1(C)[C@H](C(=O)O[C@H](C#N)c2cccc(Oc3ccccc3)c2)[C@@H]1/C=C(\Cl)C(F)(F)F`, the Potency result in [1] and in assay [2] was “inactive” in each case. In [5], the max response came out at 9.43%. In assay [6], the Potency was 54.5 µM (active).

In the case of `CCc1cc(C)cc(CC)c1-c1c(OC(=O)C(C)(C)C)n2n(c1=O)CCOCC2`, the Potency result in assay [1], in assay [3], in [4] and in assay [6] was “inactive” in each case. Further, the values for the max response in assay [5] and in assay [7] were -12.9% and 1.04% (inactive), respectively.

As for `O=[N+]([O-])c1ccc2ccc3cccc4ccc1c2c34`, the activation in assay [9] was -12% (inactive). For the same molecule, the Potency result in assay [4] was “inactive”. Moreover, the results for the max response in [5] and in assay [7] were 19.4% and 3% (inactive), respectively. For the same molecule, the Potency in assay [6] was 4.33 µM (active). The molecule was classed as inactive in assay [8].

`CCCOCC(=Nc1ccc(Cl)cc1C(F)(F)F)n1ccnc1`: the Potency entry in assay [1] and in assay [2] was “inactive” each time. In addition, the max response in assay [5] was -2.58%. The Potency in assay [6] was 19.3 µM (active).

Regarding `CCS(=O)(=O)c1cccnc1S(=O)(=O)NC(=O)Nc1nc(OC)cc(OC)n1`, the Potency result in assay [1], in assay [2], in [3] and in [4] was “inactive” in each case. In addition, the Potency in assay [6] was 10.9 µM (active). Moreover, the max response in assay [7] is -1.1% (inactive).

As to `CCOP(=S)(OCC)SC(CCl)N1C(=O)c2ccccc2C1=O` (stereo not given), the activation in [9] was -16.4% (inactive). For the same molecule, the Potency entry in assay [11] and in assay [2] was “inactive” each time. The Potency in assay [6] is 27.3 µM (active).

On to `COP(=O)(OC)Oc1nc(Cl)c(Cl)cc1Cl`, for which the Potency result in assay [11] and in [1] was “inactive” in each case. For the same molecule, the figures for the max response in assay [5] and in assay [7] were 28.3% and 0.764% (inactive), respectively. Further, in assay [6], the Potency is 48.6 µM (active). The call in [8] was inactive.

With `COC(=O)c1c(C(F)F)nc(C(F)(F)F)c(C2=NCCS2)c1CC(C)C`, the activation in assay [9] was -1.74% (inactive). The Potency entry in assay [11], in [2] and in assay [3] was “inactive” throughout.

As for `CC(C)N1C(=O)N(c2ccccc2)CSC1=NC(C)(C)C`, the activation in assay [9] is -16.2% (inactive) and -14% (inactive). The Potency entry in assay [2] and in assay [4] was “inactive” in each case. For the same molecule, the max response was 15.4% and 12.1% in assay [5]; 13.3% (inactive) and 1.8% (inactive) in assay [7]. Further, in assay [6], the Potency was 68.6 µM (active) and 61.1 µM (active).

For the molecule `c1ccc2c(c1)c1cccc3ccc4cccc2c4c31`, the activation in assay [9] is 7.55% (inactive). For the same molecule, the Potency is 6.86 µM (active) in [6] and 29.8 µM (active) in assay [12].

With `CNC(=O)N(C)c1nc2ccccc2s1`, in assay [9], the activation is -11.3% (inactive). Besides, the Potency entry in assay [1], in [3] and in assay [4] was “inactive” in each case. The max response in assay [5] was -6.4%. Besides, the Potency in [6] is 27.3 µM (active).

Turning to `CCOC(=O)COc1cc(-c2nn(C)c(OC(F)F)c2Cl)c(F)cc1Cl`, the Potency result in assay [11] and in [2] was “inactive” throughout. Moreover, in assay [7], the max response was 0.553% (inactive).

In the case of `CC(C)=C[C@@H]1[C@@H](C(=O)OCN2C(=O)C3=C(CCCC3)C2=O)C1(C)C`, the activation in assay [9] is 0.858% (inactive). For the same molecule, the max response in assay [7] was 4.94% (inactive).

In the case of `O=C1c2ccccc2C(=O)C1C(=O)C(c1ccccc1)c1ccc(Cl)cc1` (stereo not given), the activation in [9] is -4.67% (inactive). The Potency entry in assay [2] and in assay [3] was “inactive” throughout. Further, the figures for the max response in assay [5] and in [7] were -4.27% and 10.4% (inactive), respectively. The Potency in assay [6] was 54.5 µM (active).

On to `Brc1ccc(Br)cc1`, for which the Potency entry in assay [1], in [2], in [3] and in assay [4] was “inactive” throughout. For the same molecule, the max response in [5] is 0.756%; in assay [7], -2.46% (inactive). In assay [8], the outcome was inactive.

As to `CSc1nnc(C(C)(C)C)c(=O)n1N`, the Potency result in assay [2] and in assay [6] was “inactive” each time. Besides, the max response in assay [5] was -15.9%; in assay [7] it was 0.612% (inactive).

With `C#CCC1=C(C)[C@H](OC(=O)[C@H]2[C@H](C=C(C)C)C2(C)C)CC1=O`, the Potency entry in assay [2] and in assay [3] was “inactive” each time. In assay [5], the max response is 11.7%. Also, the Potency in assay [6] is 61.1 µM (active).

`CS(=O)(=O)NC(=O)c1cc(Oc2ccc(C(F)(F)F)cc2Cl)ccc1[N+](=O)[O-]`: the Potency entry in [3] was “inactive”. Further, the max response in assay [5] was 1.68%; in assay [7] it was -4.18% (inactive). Besides, the outcome in assay [8] was inactive.

For `O=[N+]([O-])c1cc(C(F)(F)F)c(Cl)c([N+](=O)[O-])c1Nc1ncc(C(F)(F)F)cc1Cl`, the molecule was classed as inactive in assay [8].

Take `CCOP(=O)(OCC)Oc1cc(C)nc(C(C)C)n1`: the Potency entry in assay [2] and in assay [4] was “inactive” throughout. For the same molecule, in assay [7], the max response was -12.9% (inactive). Also, the result in [8] was inactive.

With `C[Si](Cn1cncn1)(c1ccc(F)cc1)c1ccc(F)cc1`, the Potency result in assay [4] is “inactive”.

As for `Cc1ccn2nc(S(=O)(=O)Nc3c(F)cccc3F)nc2n1`, the Potency entry in [2], in assay [3], in [4] and in assay [6] was “inactive” throughout. The max response is -22% in assay [5] and -3.4% (inactive) in assay [7]. Further, the molecule was classed as inactive in [8].

In the case of `CO/N=C(/C1=NOCCO1)c1ccccc1Oc1ncnc(Oc2ccccc2Cl)c1F`, in [4], the Potency is 25.1 µM (active). Further, the molecule was classed as inactive in assay [8].

The record behind these values is PubChem BioAssay (NCATS).
